# Calls of active or inactive are those of the source. Rule for the calls: active = hit-call score of the fitted dose curve at least 0.9, where 1 is the maximum; inactive = score below 0.9.
# Assays:
# Details in all cases: mRNA level, 48 h; actives raise or lower the signal
# CYP2E1 (gene 1571) = experiment: LTEA_HepaRG_CYP2E1: Life Technologies and Expression Analysis (LTEA) Assay for CYP2E1 using HepaRG (AID 2283485)
# In short: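 Readout is qRT-PCR of CYP2E1 mRNA, normalized to three housekeeping genes and fitted bidirectionally against 0.5% DMSO. HepaRG cells were dosed 48 h at eight concentrations, highest 100 uM with half-log dilutions.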
# CYP4A11 (gene 1579) = experiment: LTEA_HepaRG_CYP4A11: Life Technologies and Expression Analysis (LTEA) Assay for CYP4A11 using HepaRG (AID 2283486)
# In short: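 Readout is CYP4A11 transcript level by qRT-PCR, normalized to three housekeeping genes and fitted bidirectionally against 0.5% DMSO. Human HepaRG cells were treated 48 h, in duplicate, with an 8-point half-log series topping at 100 uM.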
# [1] = read-out: Cytochrome P450 3A4 (Homo sapiens) (UniProt P08684); experiment: LTEA_HepaRG_CYP3A4: Life Technologies and Expression Analysis (LTEA) Assay for CYP3A4 using HepaRG (AID 2283487)
# In short: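 CYP3A4 transcript measured by TaqMan qRT-PCR and normalized to three housekeeping genes after 48 h chemical exposure of human HepaRG cells. Top concentration 100 uM, half-log steps, 0.5% DMSO vehicle; gain or loss fitted against DMSO baseline.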
# [2] = read-out: DNA damage-inducible transcript 3 (DDIT3), DDIT3 (gene 1649); experiment: LTEA_HepaRG_DDIT3: Life Technologies and Expression Analysis (LTEA) Assay for DNA damage-inducible transcript 3 (DDIT3) using HepaRG (AID 2283488)
# In short: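 Cells are human HepaRG liver cells treated for 48 h with eight half-log concentrations up to 100 uM in 0.5% DMSO. Transcript levels come from qRT-PCR normalized to three housekeeping genes, with activity fitted in both directions relative to vehicle.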
# [3] = read-out: Pro-epidermal growth factor (Homo sapiens) (UniProt P01133); experiment: LTEA_HepaRG_EGF: Life Technologies and Expression Analysis (LTEA) Assay for Epidermal growth factor (EGF) using HepaRG (AID 2283489)
# In short: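 EGF transcript measured by Fluidigm TaqMan qRT-PCR with three housekeeping genes for normalization, 48 h after dosing HepaRG cultures in duplicate (top 100 uM, half-log steps, 0.5% DMSO vehicle). Gain or loss relative to DMSO fitted.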
# [4] = read-out: Early growth response protein 1 (EGR1) transcription factor, EGR1 (gene 1958); experiment: LTEA_HepaRG_EGR1: Life Technologies and Expression Analysis (LTEA) Assay for Early growth response protein 1 (EGR1) transcription factor using HepaRG (AID 2283490)
# In short: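 EGR1 transcript levels quantified by qRT-PCR (Fluidigm arrays) against three housekeeping genes after 48 h chemical exposure of HepaRG cells. Eight-point half-log series topping at 100 uM, 0.5% DMSO vehicle, analyzed for gain or loss.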
# [5] = read-out: Ezrin (EZR), EZR (gene 7430); experiment: LTEA_HepaRG_EZR: Life Technologies and Expression Analysis (LTEA) Assay for Ezrin (EZR) using HepaRG (AID 2283491)
# In short: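 HepaRG, 48 h chemical exposure, 8-pt half-log series from 100 uM, 0.5% DMSO vehicle, duplicates. Read-out: EZR mRNA by TaqMan qRT-PCR (Fluidigm array), housekeeping-normalized; bidirectional curve fit vs DMSO baseline.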
# [6] = read-out: Cytochrome P450 3A7 (Homo sapiens) (UniProt P24462); experiment: LTEA_HepaRG_CYP3A7: Life Technologies and Expression Analysis (LTEA) Assay for CYP3A7 using HepaRG (AID 2283492)
# In short: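 CYP3A7 transcript measured by qRT-PCR (ACTB, GAPDH, POLR2A normalization) after 48 h chemical exposure of HepaRG cells in duplicate. Eight half-log concentrations, maximum 100 uM, 0.5% DMSO vehicle; bidirectional curve fitting against DMSO baseline.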
# CYP3A5 (gene 1577) = experiment: LTEA_HepaRG_CYP3A5: Life Technologies and Expression Analysis (LTEA) Assay for CYP3A5 using HepaRG (AID 2283493)
# In short: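 Human HepaRG hepatic cells receive 48 h chemical treatment at eight concentrations (half-log steps from 100 uM) in 0.5% DMSO. Expression of CYP3A5 is quantified by Fluidigm qRT-PCR and normalized to three reference genes.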
# [7] = read-out: Fatty Acid-Binding Protein 1 (FABP1), FABP1 (gene 2168); experiment: LTEA_HepaRG_FABP1: Life Technologies and Expression Analysis (LTEA) Assay for Fatty Acid-Binding Protein 1 (FABP1) using HepaRG (AID 2283494)
# In short: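 FABP1 expression by TaqMan qRT-PCR, normalised to three housekeeping genes, in HepaRG cells after 48 h chemical treatment. Eight-point half-log series topping at 100 uM in 0.5% DMSO, duplicates; gain or loss fitted relative to vehicle.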
# [8] = read-out: Cytochrome P450 4A22 (Homo sapiens) (UniProt Q5TCH4); experiment: LTEA_HepaRG_CYP4A22: Life Technologies and Expression Analysis (LTEA) Assay for Cytochrome P450 4A22 (CYP4A22) using HepaRG (AID 2283495)
# In short: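 Gene expression measured by qRT-PCR against three housekeeping genes (ACTB, GAPDH, POLR2A), with gain or loss fitted relative to 0.5% DMSO vehicle. HepaRG cultures received 48 h chemical treatment, top concentration 100 uM, half-log steps, duplicate wells.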
# [9] = read-out: Cytochrome P450 7A1 (Homo sapiens) (UniProt P22680); experiment: LTEA_HepaRG_CYP7A1: Life Technologies and Expression Analysis (LTEA) Assay for Cytochrome P450 7A1 (CYP7A1) using HepaRG (AID 2283496)
# In short: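 HepaRG, 48 h exposure, 8-pt half-log series from 100 uM, 0.5% DMSO vehicle, duplicates. Readout: TaqMan qRT-PCR mRNA vs three housekeeping genes; bidirectional curve fit against DMSO baseline.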
# [10] = read-out: Glutathione S-Transferase (GSTA2), GSTA2 (gene 2939); experiment: LTEA_HepaRG_GSTA2: Life Technologies and Expression Analysis (LTEA) Assay for Glutathione S-Transferase (GSTA2) using HepaRG (AID 2283497)
# In short: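 GSTA2 transcript levels came from Fluidigm TaqMan qRT-PCR normalized to three housekeeping genes, fitted in both directions against DMSO. HepaRG cultures received chemicals for 48 h in serum-free induction medium (0.5% DMSO), 8 half-log concentrations up to 100 uM, duplicate.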
# [11] = read-out: Glutamate-cysteine ligase catalytic (GCLC), GCLC (gene 2729); experiment: LTEA_HepaRG_GCLC: Life Technologies and Expression Analysis (LTEA) Assay for Glutamate-cysteine ligase catalytic (GCLC) using HepaRG (AID 2283498)
# In short: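 Expression by TaqMan qRT-PCR, normalized to three housekeeping genes (ACTB, GAPDH, POLR2A), with up- or down-regulation fitted against DMSO. HepaRG cells dosed in duplicate for 48 h with 8 half-log concentrations up to 100 uM, vehicle 0.5% DMSO.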
# [12] = read-out: growth arrest and DNA damage 45 (GADD45G), GADD45G (gene 10912); experiment: LTEA_HepaRG_GADD45G: Life Technologies and Expression Analysis (LTEA) Assay for growth arrest and DNA damage 45 (GADD45G) using HepaRG (AID 2283499)
# In short: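 GADD45G transcript level by qRT-PCR (housekeeping-normalized: ACTB, GAPDH, POLR2A) after 48 h chemical treatment of a single HepaRG lot in serum-free induction medium; eight-point half-log series up to 100 uM in 0.5% DMSO, duplicates, up- or down-regulation scored.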
# [13] = read-out: Heat shock 70 kDa protein 1 (HSPA1A), gene 3303; experiment: LTEA_HepaRG_HSPA1A: Life Technologies and Expression Analysis (LTEA) Assay for Heat shock 70 kDa protein 1 (HSPA1A) using HepaRG (AID 2283502)
# In short: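 Cells were plated and cultured for 48 h, then switched to serum-free induction medium. Chemicals were added at eight half-log concentrations up to 100 uM for 48 h. RNA was then isolated and HSPA1A measured by qRT-PCR with bidirectional curve fitting against DMSO.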
# [14] = read-out: Hypoxia-inducible factor 1-alpha (Homo sapiens) (UniProt Q16665); experiment: LTEA_HepaRG_HIF1A: Life Technologies and Expression Analysis (LTEA) Assay for Hypoxia-inducible factor 1 (HIF1A) Trancription factor using HepaRG (AID 2283503)
# In short: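 HIF1A transcript level read by qRT-PCR (ACTB, GAPDH, POLR2A normalization) after 48 h chemical exposure of HepaRG cultures. Eight half-log concentrations, top 100 uM, 0.5% DMSO vehicle, duplicates; bidirectional curve fit against DMSO baseline.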
# [15] = read-out: 3-Hydroxy-3-Methylglutaryl-CoA Synthase 2 (HMGCS2), HMGCS2 (gene 3158); experiment: LTEA_HepaRG_HMGCS2: Life Technologies and Expression Analysis (LTEA) Assay for 3-Hydroxy-3-Methylglutaryl-CoA Synthase 2 (HMGCS2) using HepaRG (AID 2283504)
# In short: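 Readout is HMGCS2 transcript by qRT-PCR, housekeeping-normalised (ACTB/GAPDH/POLR2A) and fitted bidirectionally against 0.5% DMSO. Differentiated HepaRG cells received chemicals 48 h, duplicate wells, eight half-log concentrations topping at 100 uM.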
# [16] = read-out: Glutamate-cysteine ligase regulatory (GCLM), GCLM (gene 2730); experiment: LTEA_HepaRG_GCLM: Life Technologies and Expression Analysis (LTEA) Assay for Glutamate-cysteine ligase regulatory (GCLM) using HepaRG (AID 2283500)
# In short: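 Endpoint is GCLM transcript level by qRT-PCR, normalized to three housekeeping genes, after 48 h chemical exposure of human HepaRG cells (0.5% DMSO vehicle, top 100 uM, half-log dilutions). Fitting was bidirectional relative to DMSO.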
# [17] = read-out: Glutathione S-transferase M3 (GSTM3), GSTM3 (gene 2947); experiment: LTEA_HepaRG_GSTM3: Life Technologies and Expression Analysis (LTEA) Assay for Glutathione S-transferase M3 (GSTM3) using HepaRG (AID 2283501)
# In short: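 GSTM3 transcript levels came from Fluidigm TaqMan qRT-PCR normalized to three housekeeping genes, fitted in both directions against DMSO. HepaRG cultures received chemicals for 48 h in serum-free induction medium (0.5% DMSO), 8 half-log concentrations up to 100 uM, duplicate.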
# Sequence of Cytochrome P450 3A4 (Homo sapiens) (P08684 whole entry, looked up): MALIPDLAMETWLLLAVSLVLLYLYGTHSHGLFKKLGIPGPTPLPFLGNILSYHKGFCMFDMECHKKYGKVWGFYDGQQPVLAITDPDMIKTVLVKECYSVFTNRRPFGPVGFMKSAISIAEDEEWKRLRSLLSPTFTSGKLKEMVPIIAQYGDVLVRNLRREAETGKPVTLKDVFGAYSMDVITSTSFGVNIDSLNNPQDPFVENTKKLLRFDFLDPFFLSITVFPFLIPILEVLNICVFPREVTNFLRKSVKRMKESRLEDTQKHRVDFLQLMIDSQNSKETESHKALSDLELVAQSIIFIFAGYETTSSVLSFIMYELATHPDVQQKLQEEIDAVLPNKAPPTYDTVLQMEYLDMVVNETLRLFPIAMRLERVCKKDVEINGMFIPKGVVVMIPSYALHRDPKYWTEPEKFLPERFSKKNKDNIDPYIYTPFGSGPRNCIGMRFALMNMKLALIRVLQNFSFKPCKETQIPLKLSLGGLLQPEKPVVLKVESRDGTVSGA
# Sequence of Cytochrome P450 3A7 (Homo sapiens) (P24462 whole entry, looked up): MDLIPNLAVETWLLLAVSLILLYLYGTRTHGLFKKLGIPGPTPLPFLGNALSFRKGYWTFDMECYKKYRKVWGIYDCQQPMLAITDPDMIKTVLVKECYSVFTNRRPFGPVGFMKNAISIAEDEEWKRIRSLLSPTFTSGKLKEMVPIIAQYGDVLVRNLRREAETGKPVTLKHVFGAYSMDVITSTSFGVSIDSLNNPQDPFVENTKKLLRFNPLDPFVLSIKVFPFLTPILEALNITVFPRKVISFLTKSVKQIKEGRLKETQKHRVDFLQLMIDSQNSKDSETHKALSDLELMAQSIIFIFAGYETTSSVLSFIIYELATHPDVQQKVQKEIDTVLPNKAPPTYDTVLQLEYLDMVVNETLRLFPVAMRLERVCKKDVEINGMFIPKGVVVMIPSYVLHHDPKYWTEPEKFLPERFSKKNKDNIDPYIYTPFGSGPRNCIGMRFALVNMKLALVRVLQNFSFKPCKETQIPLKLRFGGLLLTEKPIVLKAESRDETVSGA
# Sequence of Hypoxia-inducible factor 1-alpha (Homo sapiens) (Q16665 whole entry, looked up): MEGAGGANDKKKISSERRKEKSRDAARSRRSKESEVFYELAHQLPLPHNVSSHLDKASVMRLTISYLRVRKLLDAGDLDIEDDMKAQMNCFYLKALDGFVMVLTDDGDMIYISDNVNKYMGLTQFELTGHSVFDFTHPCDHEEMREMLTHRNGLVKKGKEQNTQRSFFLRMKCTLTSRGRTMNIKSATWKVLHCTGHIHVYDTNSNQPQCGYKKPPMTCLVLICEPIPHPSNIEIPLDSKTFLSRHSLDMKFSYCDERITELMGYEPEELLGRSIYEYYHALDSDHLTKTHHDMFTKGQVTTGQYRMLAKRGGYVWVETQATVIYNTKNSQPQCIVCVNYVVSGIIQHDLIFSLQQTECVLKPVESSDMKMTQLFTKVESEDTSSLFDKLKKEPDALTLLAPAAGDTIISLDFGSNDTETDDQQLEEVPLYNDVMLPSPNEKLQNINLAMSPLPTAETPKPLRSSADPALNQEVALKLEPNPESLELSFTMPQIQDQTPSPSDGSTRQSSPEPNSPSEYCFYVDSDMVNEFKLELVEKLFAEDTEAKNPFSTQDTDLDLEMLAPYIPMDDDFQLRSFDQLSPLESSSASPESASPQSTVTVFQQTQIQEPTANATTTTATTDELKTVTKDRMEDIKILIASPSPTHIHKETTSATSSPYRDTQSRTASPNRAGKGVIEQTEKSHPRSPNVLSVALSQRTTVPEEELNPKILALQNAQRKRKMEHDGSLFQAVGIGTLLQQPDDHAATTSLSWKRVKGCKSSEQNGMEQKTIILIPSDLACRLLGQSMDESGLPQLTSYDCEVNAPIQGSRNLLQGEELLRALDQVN
compound,measurement,setting,value
O=C(O)c1cccc(C[C@@H]2COc3ccc(OCc4nc5cc(F)ccc5s4)cc3[C@@H]2O)c1,AC50,CYP2E1 (gene 1571),71.7 µM (active)
same,AC50,CYP4A11 (gene 1579),85.9 µM (active)
same,AC50,[1],78.2 µM (active)
same,outcome,[2],inactive
same,outcome,[3],inactive
same,outcome,[4],inactive
same,outcome,[5],inactive
same,AC50,[6],82.2 µM (active)
same,outcome,CYP3A5 (gene 1577),inactive
same,AC50,[7],79.3 µM (active)
same,AC50,[8],90.8 µM (active)
same,AC50,[9],77.6 µM (active)
same,outcome,[10],inactive
same,outcome,[11],inactive
same,AC50,[12],79.5 µM (active)
same,AC50,[13],89.2 µM (active)
same,AC50,[14],81.3 µM (active)
same,AC50,[15],66.8 µM (active)
CC[C@H](C)C(=O)O[C@H]1C[C@H](O)C=C2C=C[C@H](C)[C@H](CC[C@@H](O)C[C@@H](O)CC(=O)O)[C@H]21,AC50,CYP2E1 (gene 1571),50 µM (active)
same,outcome,CYP4A11 (gene 1579),inactive
same,outcome,[1],inactive
same,outcome,[2],inactive
same,outcome,[3],inactive
same,outcome,[4],inactive
same,outcome,[5],inactive
same,outcome,[6],inactive
same,outcome,CYP3A5 (gene 1577),inactive
same,AC50,[7],3.68 µM (active)
same,outcome,[8],inactive
same,outcome,[9],inactive
same,outcome,[10],inactive
same,outcome,[11],inactive
same,outcome,[12],inactive
same,outcome,[16],inactive
same,outcome,[13],inactive
same,outcome,[14],inactive
same,outcome,[15],inactive
c1ccc2cc3ccccc3cc2c1,AC50,CYP2E1 (gene 1571),50 µM (active)
same,outcome,CYP4A11 (gene 1579),inactive
same,outcome,[1],inactive
same,outcome,[2],inactive
same,outcome,[3],inactive
same,outcome,[4],inactive
same,outcome,[5],inactive
same,AC50,[6],13.2 µM (active)
same,outcome,CYP3A5 (gene 1577),inactive
same,outcome,[7],inactive
same,outcome,[8],inactive
same,outcome,[9],inactive
same,outcome,[10],inactive
same,outcome,[11],inactive
same,outcome,[12],inactive
same,outcome,[17],inactive
same,outcome,[13],inactive
same,outcome,[14],inactive
same,outcome,[15],inactive
